Measurements published in the supplement of paper PMC6992640.
Where a name gives a salt, the structure may show the parent alone. ± gives the standard deviation of the averaged measurements.

Legend:
Assay in all cases: cell viability (% of vehicle); higher = less cytotoxic
Conditions in all cases: 10 µM; 72 h
[1] = test system: HCI01 (cells of a triple-negative basal-like breast cancer xenograft)
[2] = test system: HCI03 (cells of an ER-positive luminal breast cancer xenograft)
[3] = test system: HCI09 (cells of a triple-negative luminal androgen receptor type breast cancer xenograft)
[4] = test system: HCI11 (cells of an ER-positive luminal breast cancer xenograft)
[5] = test system: HCI13 (cells of an ER-positive luminal breast cancer xenograft)
[6] = test system: HCI16 (cells of a triple-negative basal-like breast cancer xenograft)
[7] = test system: UCD52 (cells of a triple-negative basal-like breast cancer xenograft)
[8] = test system: WHIM2 (cells of a triple-negative basal-like breast cancer xenograft)
[9] = test system: WHIM30 (cells of a triple-negative basal-like breast cancer xenograft)
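Note: PDX cells carrying CMV promoter-driven luciferase, viability read as total photon flux per second by IVIS imaging following D-luciferin, vehicle control 0.1% DMSO.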

SMILES: COC(=O)C1=COC(O)C2C(CO)=CCC12 (stereo not given) [Genipin]
- cell viability [1]: 168 ± 20
- cell viability [2]: 138
- cell viability [3]: 95.3 ± 6
- cell viability [4]: 98.6
- cell viability [5]: 119 ± 2.7
- cell viability [6]: 198
- cell viability [7]: 110 ± 5.3
- cell viability [8]: 124 ± 11
- cell viability [9]: 155 ± 9.6

SMILES: Cc1c(-c2cnccn2)ssc1=S [Oltipraz]
- cell viability [1]: 89.2 ± 5.2
- cell viability [2]: 113
- cell viability [3]: 88.5 ± 4
- cell viability [4]: 66.1
- cell viability [5]: 89.8 ± 8.7
- cell viability [6]: 104
- cell viability [7]: 94.8 ± 9.3
- cell viability [8]: 91 ± 14
- cell viability [9]: 72.8 ± 2.9

SMILES: CC(CN1c2ccccc2Sc2ccccc21)N(C)C (stereo not given) [Promethazine HCl]
- cell viability [1]: 106 ± 15
- cell viability [2]: 90
- cell viability [3]: 75.8 ± 5.4
- cell viability [4]: 92.9
- cell viability [5]: 96.1 ± 3.6
- cell viability [6]: 107
- cell viability [7]: 73.3 ± 6.1
- cell viability [8]: 85 ± 17
- cell viability [9]: 114 ± 7.7

SMILES: COc1cc(NC(C)CCCN)c2ncccc2c1.O=P(O)(O)O.O=P(O)(O)O (stereo not given) [Primaquine Diphosphate]
- cell viability [1]: 56.3 ± 9.8
- cell viability [2]: 95.2
- cell viability [3]: 29.3 ± 9.9
- cell viability [4]: 49
- cell viability [5]: 68.2 ± 11
- cell viability [6]: 116
- cell viability [7]: 75.7 ± 10
- cell viability [8]: 70.5 ± 11
- cell viability [9]: 112 ± 1.8

SMILES: COC(=O)C(c1ccccc1Cl)N1CCc2sccc2C1.O=S(=O)(O)O (stereo not given) [Clopidogrel]
- cell viability [1]: 102 ± 3
- cell viability [2]: 115
- cell viability [3]: 91 ± 13
- cell viability [4]: 119
- cell viability [5]: 103 ± 4.8
- cell viability [6]: 101
- cell viability [7]: 76.7 ± 16
- cell viability [8]: 80.012 ± 0.0022
- cell viability [9]: 136 ± 6.6

SMILES: CC(O)C1C(=O)N2C(C(=O)O)=C(SC3CNC(CNS(N)(=O)=O)C3)C(C)C12.O (stereo not given) [Doripenem Hydrate]
- cell viability [1]: 103 ± 1.4
- cell viability [2]: 91.1
- cell viability [3]: 95.9 ± 7
- cell viability [4]: 84.3
- cell viability [5]: 84.8 ± 5.9
- cell viability [6]: 95.3
- cell viability [7]: 89.1 ± 5.5
- cell viability [8]: 93.6 ± 7.5
- cell viability [9]: 109 ± 5.1

SMILES: CCOC(=O)C(CCc1ccccc1)NC1CCc2ccccc2N(CC(=O)O)C1=O.Cl (stereo not given) [Benazepril HCl]
- cell viability [1]: 107 ± 11
- cell viability [2]: 159
- cell viability [3]: 130 ± 41
- cell viability [4]: 93.5
- cell viability [5]: 196 ± 40
- cell viability [6]: 161
- cell viability [7]: 130 ± 7.6
- cell viability [8]: 107 ± 13
- cell viability [9]: 170 ± 22

SMILES: CC(NC(=O)C(O)C(C)C)C(=O)NC1C(=O)N(C)CCc2ccccc21 (stereo not given)
- cell viability [1]: 144 ± 28
- cell viability [2]: 106
- cell viability [3]: 71.2 ± 7.3
- cell viability [4]: 119
- cell viability [5]: 102 ± 21
- cell viability [6]: 180
- cell viability [7]: 81 ± 20
- cell viability [8]: 69.98 ± 0.17
- cell viability [9]: 184 ± 11

SMILES: CC(=O)Oc1cc(C(F)(F)F)ccc1C(=O)O [Triflusal]
- cell viability [1]: 108 ± 22
- cell viability [2]: 129
- cell viability [3]: 97 ± 13
- cell viability [4]: 101
- cell viability [5]: 107 ± 1.9
- cell viability [6]: 98.4
- cell viability [7]: 76 ± 3.1
- cell viability [8]: 107 ± 17
- cell viability [9]: 85.4 ± 4.2

SMILES: C=CCc1cc(OC)c(O)c(C(=O)NCCO)c1 [Alibendol]
- cell viability [1]: 98.3 ± 18
- cell viability [2]: 139
- cell viability [3]: 107 ± 17
- cell viability [4]: 110
- cell viability [5]: 68 ± 5
- cell viability [6]: 133
- cell viability [7]: 109 ± 3.4
- cell viability [8]: 115 ± 23
- cell viability [9]: 138 ± 20

SMILES: NCCCC(O)(P(=O)([O-])O)P(=O)(O)O.[Na+] [Alendronate sodium]
- cell viability [1]: 102 ± 7.7
- cell viability [2]: 111
- cell viability [3]: 95.1 ± 18
- cell viability [4]: 97.3
- cell viability [5]: 97.6 ± 3.9
- cell viability [6]: 97.1
- cell viability [7]: 79 ± 5.8
- cell viability [8]: 93.7 ± 13
- cell viability [9]: 116 ± 8.4

SMILES: CS(=O)(=O)O.N#CC1(c2ccc(NC(=O)c3cccnc3NCc3ccncc3)cc2)CCCC1 [Apatinib]
- cell viability [1]: 140 ± 88
- cell viability [2]: 109
- cell viability [3]: 33.4 ± 8.3
- cell viability [4]: 65.4
- cell viability [5]: 65 ± 2
- cell viability [6]: 119
- cell viability [7]: 48.5 ± 6.5
- cell viability [8]: 85.3 ± 4.8
- cell viability [9]: 105 ± 19

SMILES: CC12CCC3c4ccc(O)cc4CC(CCCCCCCCCS(=O)CCCC(F)(F)C(F)(F)F)C3C1CCC2O (stereo not given) [Fulvestrant]
- cell viability [1]: 137 ± 7.5
- cell viability [2]: 89.1
- cell viability [3]: 65.5 ± 7.2
- cell viability [4]: 85.6
- cell viability [5]: 53 ± 6.5
- cell viability [6]: 95.7
- cell viability [7]: 78.9 ± 3.8
- cell viability [8]: 77.5 ± 36
- cell viability [9]: 129 ± 12

SMILES: O=C1CCC(C(=O)N2CSCC2C(=O)O)N1 (stereo not given) [Pidotimod]
- cell viability [1]: 93.1 ± 30
- cell viability [2]: 137
- cell viability [3]: 96.2 ± 5.1
- cell viability [4]: 96.7
- cell viability [5]: 132 ± 3.4
- cell viability [6]: 108
- cell viability [7]: 98.5 ± 9.8
- cell viability [8]: 90 ± 22
- cell viability [9]: 122 ± 2.3

SMILES: NC(=O)NN=Cc1ccc([N+](=O)[O-])o1 [Nitrofurazone]
- cell viability [1]: 125 ± 3.8
- cell viability [2]: 149
- cell viability [3]: 38.5 ± 15
- cell viability [4]: 92.3
- cell viability [5]: 159 ± 12
- cell viability [6]: 148
- cell viability [7]: 137 ± 15
- cell viability [8]: 105 ± 7.4
- cell viability [9]: 118 ± 18

SMILES: Cc1cc(NS(=O)(=O)c2ccc(N)cc2)no1 [Sulfamethoxazole]
- cell viability [1]: 115 ± 29
- cell viability [2]: 127
- cell viability [3]: 107 ± 30
- cell viability [4]: 95.4
- cell viability [5]: 120 ± 1.2
- cell viability [6]: 154
- cell viability [7]: 99.6 ± 4.2
- cell viability [8]: 117.5 ± 0.64
- cell viability [9]: 196 ± 4

SMILES: CNC(=O)c1ccc(N2C(=S)N(c3ccc(C#N)c(C(F)(F)F)c3)C(=O)C2(C)C)cc1F [MDV3100 (Enzalutamide)]
- cell viability [1]: 115 ± 11
- cell viability [2]: 138
- cell viability [3]: 104.5 ± 0.14
- cell viability [4]: 96.1
- cell viability [5]: 94.3 ± 22
- cell viability [6]: 107
- cell viability [7]: 117 ± 6
- cell viability [8]: 97.9 ± 3.6
- cell viability [9]: 157 ± 1.9

SMILES: COC1=CC=C(/C(C2=CC=C(OC)C=C2)=C(Cl)/C3=CC=C(OC)C=C3)C=C1 [Chlorotrianisene]
- cell viability [1]: 85.2 ± 4.9
- cell viability [2]: 125
- cell viability [3]: 86.2 ± 23
- cell viability [4]: 101
- cell viability [5]: 76.3 ± 15
- cell viability [6]: 95.5
- cell viability [7]: 89.8 ± 13
- cell viability [8]: 95 ± 1.6
- cell viability [9]: 96.58 ± 0.32

SMILES: Cn1c(=O)c2[nH]cnc2n(C)c1=O.Cn1c(=O)c2[nH]cnc2n(C)c1=O.NCCN [Aminophylline]
- cell viability [1]: 98 ± 18
- cell viability [2]: 95.2
- cell viability [3]: 93.6 ± 9.1
- cell viability [4]: 99.4
- cell viability [5]: 101 ± 5.1
- cell viability [6]: 75.8
- cell viability [7]: 72 ± 16
- cell viability [8]: 97.4 ± 7.5
- cell viability [9]: 92.5 ± 24

SMILES: Nc1cc(C(Cl)=C(Cl)Cl)c(S(N)(=O)=O)cc1S(N)(=O)=O [Clorsulon]
- cell viability [1]: 107 ± 17
- cell viability [2]: 108
- cell viability [3]: 125 ± 47
- cell viability [4]: 106
- cell viability [5]: 194 ± 11
- cell viability [6]: 169
- cell viability [7]: 116 ± 11
- cell viability [8]: 112 ± 14
- cell viability [9]: 152 ± 7.4
